Consider 70 compounds from the supplement of paper PMC5919970.

Structures can show the parent of a compound that is named as a salt. The full ranking holds about 2,000 compounds; the median of “fractional viability relative to vehicle” is about 0.92, and the lowest 2% start at about 0.11. What follows is part of a selection rich in the lowest values, with near analogues and random picks from the rest.

In this assay the test system is TYKNU. The experiment in a line: fractional viability relative to vehicle; TYKNU is a high-grade serous ovarian cancer line; higher = less growth inhibition. Conditions: 72 h, genotype: OPA1 knockout (sgOPA1 #2). The method, boiled down: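 TYKNU control cells or lentiCRISPRv2 knockout derivatives were seeded at 500 cells per well into drug-stamped 384-well plates holding a ~2100-compound library at 2 or 10 μM, in duplicate. Cells were grown at 37 °C in 5% CO2 in RPMI 1640 with 10% FBS, and drug treatment lasted 72 h. Viability was read by Cell Titer Glo luminescence. Duplicate treatment wells were averaged and normalised to duplicate control wells from the same plate position.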

`Cc1nc2c(O)cccc2c(=O)[nH]1`: the fractional viability (2uM) was 0.925 and the fractional viability (10uM) was found to be 0.903.
The corresponding values for `O=C(O)CCCCC(CCSCc1ccccc1)SCc1ccccc1` (stereo not given) are 1.23 and 0.919.
In the case of `COC(=O)c1ccc2c(c1)[nH]c1ncnc(NCCCN3CCCCC3)c12`, the fractional viability amounted to 0.785 (2uM) and 0.985 (10uM).
Turning to `CN(C)Cc1cccc(N/C(=C2\C(=O)Nc3cc(C(N)=O)ccc32)c2ccccc2)c1`, the fractional viability reads like this: (2uM) 0.93; (10uM) 0.993.
The like results for `C=CCNC1=C2C[C@@H](C)C[C@H](OC)[C@H](O)[C@@H](C)/C=C(\C)[C@H](OC(N)=O)[C@@H](OC)/C=C\C=C(/C)C(=O)NC(=CC1=O)C2=O` [17-AAG (Tanespimycin)] were, in that order, 0.652 and 0.468.
The corresponding values for `COc1cccc2c1C(=O)c1c(O)c3c(c(O)c1C2=O)C[C@@](O)(C(=O)CO)C[C@@H]3O[C@H]1C[C@H](N)[C@H](O)[C@H](C)O1` [Doxorubicin (Adriamycin)] are 0.738 and 0.726.
As for `COc1ccc(-c2nc(N3CCOCC3)c3sc(CN(C)c4ncc(C(=O)NO)cn4)cc3n2)cn1`, the fractional viability was 0.118 (2uM) and 0.115 (10uM).
The corresponding values for `CCC[C@H](Nc1nc(-c2ccc(NC(=O)NCC)c(OC)c2)ncc1C)c1cccnc1` [CYT997 (Lexibulin)] are 0.378 and 0.361.
With `CCCCCCCCCCCCc1ccc(S(=O)(=O)Nc2nncs2)cc1`, the fractional viability is, setting by setting: (2uM) 1.06; (10uM) 1.05.
The corresponding values for `C=C1[C@H](CO)[C@@H](O)C[C@@H]1n1cnc2c(=O)[nH]c(N)nc21` [Entecavir Hydrate] are 1.01 and 0.935.
On to `Cc1cc(C)cc(C(=O)NOCCCCCC(=O)NO)c1`, for which the fractional viability is, setting by setting: (2uM) 0.355; (10uM) 0.188.
The like results for `N#Cc1c(NC(=O)c2cccc3ccccc23)sc2c1CCCC2` [JNK Inhibitor IX] were, in that order, 0.428 and 0.386.
The like results for `C[C@H](Nc1ncnc2nc[nH]c12)c1cc2cccc(Cl)c2c(=O)n1-c1ccccc1` were, in that order, 0.926 and 1.05.
For the compound `O=C(O)C1=C[C@@H](O)[C@@H](O)[C@H](O)C1` [Shikimic Acid], the fractional viability (2uM) amounted to 1.04 and the fractional viability (10uM) was determined as 0.875.
Regarding `COc1ccc(C[C@H](NC(=O)[C@H](C)NC(=O)CN2CCOCC2)C(=O)N[C@@H](Cc2ccccc2)C(=O)[C@@]2(C)CO2)cc1`, the fractional viability came to 0.149 (2uM) and 0.144 (10uM).
The like results for `CCN(CC)CCCC(C)Nc1c2ccc(Cl)cc2nc2ccc(OC)cc12` (stereo not given) [Quinacrine 2HCl] were, in that order, 0.837 and 0.105.
In the case of `Cc1ccc(S(=O)(=O)/C=C/C#N)cc1`, the fractional viability by setting is: (2uM) 0.121; (10uM) 0.09.
The like results for `COc1nc(OCc2cccc(-c3ccccc3)c2C)ccc1CNCCNC(C)=O` [PD-1/PD-L1 inhibitor 2] were, in that order, 0.912 and 0.487.
The like results for `C[C@H](CCC(=O)NCCS(=O)(=O)O)[C@H]1CC[C@H]2[C@@H]3[C@@H](O)C[C@@H]4C[C@H](O)CC[C@]4(C)[C@H]3CC[C@]12C` [Sodium Tauroursodeoxycholate (TUDC)] were, in that order, 0.832 and 0.834.
The corresponding values for `Cc1nc(C#Cc2ccnc(Cl)c2)c(C)n1-c1ccc(OC(F)(F)F)cc1` are 1.08 and 0.815.
On to `COC(=O)N1CCN(Cc2cccc(NC(=O)Nc3ccc(C)nc3)c2F)CC1`, for which the fractional viability came out at 1.01 (2uM) and 0.982 (10uM).
The corresponding values for `N#CC(=C(/N)Sc1ccccc1N)/C(C#N)=C(\N)Sc1ccccc1N` are 1.36 and 1.25.
The corresponding values for `O=C(c1cncc(Br)c1)N1CCC(N2CCCC2)CC1` are 0.797 and 0.838.
The like results for `CCOc1cn(-c2ccc(F)cc2C)nc1C(=O)Nc1ccc(Oc2ccnc3cc(OC)c(OC)cc23)c(F)c1` were, in that order, 0.919 and 0.773.
As for `Cc1cccc(-c2[nH]c(C(C)(C)C)nc2-c2ccc3nccnc3c2)n1`, the fractional viability (2uM) is 1.28 and the fractional viability (10uM) was 1.26.
As to `CN1CCCN(C(=O)c2cccc(-c3ccc(/C=C4/C(=O)Nc5ccc(Cl)cc54)o3)c2)CC1`, the fractional viability is 0.132 (2uM) and 0.0251 (10uM).
Take `COc1ccc(-n2c(SCCCN3C(=O)c4cccc5cccc(c45)C3=O)nnc2-c2ccncc2)cc1`: the fractional viability worked out at 0.913 (2uM) and 0.874 (10uM).
The like results for `CCC[C@H](NC(=O)/C(C#N)=C/c1cccc(Br)n1)c1ccccc1` [Degrasyn (WP1130)] were, in that order, 0.343 and 0.0765.
The corresponding values for `Clc1ccc(C(Cn2ccnc2)OCc2ccc(Sc3ccccc3)cc2)c(Cl)c1` (stereo not given) [Fenticonazole Nitrate] are 0.933 and 0.911.
The corresponding values for `N#C/C(=C1/SC[C@@H](c2ccc(Cl)cc2Cl)S1)n1ccnc1` [Luliconazole] are 0.989 and 0.818.
Take `CS(=O)(=O)N1CCN(Cc2cc3nc(-c4cccc5[nH]ncc45)nc(N4CCOCC4)c3s2)CC1`: the fractional viability came to 0.824 (2uM) and 0.658 (10uM).
For `Cc1ccc(S(=O)(=O)c2ccc([N+](=O)[O-])o2)cc1`, the fractional viability by setting is: (2uM) 0.0667; (10uM) 0.0291.
The corresponding values for `O=C(c1ccc(C(=O)N2CCC(N3CCCC3)CC2)c(Nc2ccccc2)c1)N1CCC(N2CCCC2)CC1` are 0.924 and 0.857.
The corresponding values for `CCCS(=O)(=O)Nc1ccc(F)c(C(=O)c2c[nH]c3ncc(-c4ccc(Cl)cc4)cc23)c1F` [Vemurafenib (PLX4032, RG7204)] are 1.13 and 1.
The corresponding values for `CC1(C)C=C(CN2C/C(=C\c3ccc(F)cc3)C(=O)/C(=C/c3ccc(F)cc3)C2)C(C)(C)N1O` are 0.837 and 0.79.
For the compound `C[C@H]1COC2=C1C(=O)C(=O)c1c2ccc2c1CCCC2(C)C` [Cryptotanshinone], the fractional viability by setting is: (2uM) 0.361; (10uM) 0.0832.
The like results for `Cc1ccccc1CN1C2=NCCN2C(=O)C2=C1CCN(Cc1ccccc1)C2` [TIC10 Analogue] were, in that order, 0.878 and 0.768.
The corresponding values for `OCCOc1ccc(/C(=C(/CCCl)c2ccccc2)c2ccccc2)cc1` [Ospemifene] are 0.854 and 0.735.
The like results for `C[C@H]1O[C@@H](O[C@H]2[C@@H](O)C[C@H](O[C@H]3[C@@H](O)C[C@H](O[C@H]4CC[C@@]5(C)[C@H](CC[C@@H]6[C@@H]5C[C@@H](O)[C@]5(C)[C@@H](C7=CC(=O)OC7)CC[C@]65O)C4)O[C@@H]3C)O[C@@H]2C)C[C@H](O)[C@@H]1O` [Digoxin] were, in that order, 0.141 and 0.0738.
In the case of `Cn1ncnc1[C@H]1c2n[nH]c(=O)c3cc(F)cc(c23)N[C@@H]1c1ccc(F)cc1`, the fractional viability worked out at 0.905 (2uM) and 0.986 (10uM).
`CCn1c(-c2nonc2N)nc2c(C#CC(C)(C)O)ncc(OC[C@H]3CCCNC3)c21` gave a fractional viability (2uM) of 1.01 and a fractional viability (10uM) of 0.698.
The like results for `CCCCCCCCc1ccc(CCC(N)(CO)CO)cc1` [Fingolimod (FTY720) HCl] were, in that order, 1.08 and 0.0752.
For `O=C(O)CSc1cc(NS(=O)(=O)c2ccc(Br)cc2)c2ccccc2c1O`, the fractional viability was 0.835 (2uM) and 0.365 (10uM).
For `Cc1cc(C)nc(SCC(=O)Nc2ncc(Cc3cccc4ccccc34)s2)n1`, the fractional viability (2uM) came to 0.904 and the fractional viability (10uM) was found to be 0.931.
The corresponding values for `CC(C)(C)C(=O)Nc1ccc2c(c1)C(=O)C(=O)c1ccccc1-2` are 0.181 and 0.0604.
The like results for `Cc1cc(Cn2cnc3c2CC(C(=O)O)N(C(=O)C(c2ccccc2)c2ccccc2)C3)ccc1N(C)C` (stereo not given) were, in that order, 0.986 and 0.95.
The like results for `CN1CCN(C2CCN(C(=O)Nc3cc(Oc4ccc(NC(=O)C5(C(=O)Nc6ccc(F)cc6)CC5)c(F)c4)ccn3)CC2)CC1` [Golvatinib (E7050)] were, in that order, 0.92 and 0.485.
Turning to `Nc1nc(=S)c2ncn([C@H]3C[C@H](O)[C@@H](CO)O3)c2[nH]1`, the fractional viability is 1.03 (2uM) and 0.763 (10uM).
Turning to `O=C1[C@H](Cc2ccc(O)cc2)N2C(=O)CCN(C(=O)NCc3ccccc3)[C@H]2CN1Cc1cccc2ccccc12`, the fractional viability turned out to be 0.962 (2uM) and 0.449 (10uM).
The corresponding values for `CC(CNC(=O)c1cccnc1)NC(=O)c1cccnc1` (stereo not given) [Nicaraven] are 0.886 and 0.93.
The corresponding values for `O=C(/C=C/c1ccc2ccccc2n1)c1ccncc1` are 0.472 and 0.11.
The corresponding values for `O=C(O)c1ccc(-c2c[nH]c3ncc(-c4ccccc4)cc23)cc1C1CCCC1` are 0.98 and 1.11.
`O=C1C(=O)N(Cc2ccc(Cl)c(Cl)c2)c2ccccc21` [Apoptosis Activator 2]: the fractional viability is, setting by setting: (2uM) 0.461; (10uM) 0.287.
The corresponding values for `CC(=O)[C@]1(O)Cc2c(O)c3c(c(O)c2[C@@H](O[C@H]2C[C@H](N)[C@H](O)[C@H](C)O2)C1)C(=O)c1ccccc1C3=O` [Idarubicin HCl] are 0.56 and 0.0586.
Consider `C[C@H](NC(=O)[C@@H](O)c1cc(F)cc(F)c1)C(=O)N[C@@H]1C(=O)N(C)c2ccccc2-c2ccccc21`, for which the fractional viability worked out at 1.2 (2uM) and 1.02 (10uM).
The like results for `Cc1c(C(=O)NN2CCCCC2)nn(-c2ccc(Cl)cc2Cl)c1-c1ccc(I)cc1` were, in that order, 0.982 and 0.754.
The like results for `C=CC(=O)Nc1cccc(Nc2nc(Nc3ccc(NC4CN(CCF)C4)cc3OC)ncc2C(F)(F)F)c1` were, in that order, 0.897 and 0.432.
Take `Cc1cc(Nc2ncc(Cl)c(Nc3ccccc3S(=O)(=O)C(C)C)n2)c(OC(C)C)cc1C1CCNCC1`: the fractional viability reads like this: (2uM) 0.376; (10uM) 0.0286.
The like results for `CC[C@H](CO)Nc1nc(NCc2ccccc2)c2ncn(C(C)C)c2n1` [Roscovitine (Seliciclib,CYC202)] were, in that order, 1.14 and 0.913.
With `C[C@H](NC(=O)CCc1nc2ccccc2c(=O)[nH]1)c1ccccc1`, the fractional viability was 0.861 (2uM) and 0.876 (10uM).
The corresponding values for `CN1CCN(C(=O)c2cc3cc(Cl)ccc3[nH]2)CC1` are 1.08 and 1.08.
The like results for `C=CC(=O)Nc1cccc(Nc2nc(Nc3ccc(N4CCN(C(C)=O)CC4)cc3OC)ncc2C(F)(F)F)c1` were, in that order, 0.781 and 0.431.
The like results for `CCC1C/C(=C\c2cccnc2)C(=O)/C(=C/c2cccnc2)C1` (stereo not given) were, in that order, 0.442 and 0.189.
As to `CC(C)(C)c1ccc(S(=O)(=O)NCc2ccc(C(=O)Nc3cccnc3)cc2)cc1`, the fractional viability by setting is: (2uM) 0.306; (10uM) 0.165.
In the case of `Cc1ccc([N+](=O)[O-])cc1S(=O)(=O)N(C)/N=C/c1cnc2ccc(Br)cn12`, the fractional viability came out at 0.428 (2uM) and 0.422 (10uM).
The like results for `CNCc1ccc(-c2cc(-c3nc(-c4ccc(S(=O)(=O)C(C)C)cc4)cnc3N)on2)cc1` were, in that order, 0.792 and 0.849.
For the compound `CCCCC(F)(F)[C@@]1(O)CC[C@H]2[C@@H](CC(=O)[C@@H]2CCCCCCC(=O)O)O1` [Lubiprostone], the fractional viability runs as follows: (2uM) 0.935; (10uM) 1.03.
The corresponding values for `O=C(Nc1ccccc1-c1cn2c(CN3CCNCC3)csc2n1)c1cnc2ccccc2n1` are 1.19 and 0.0331.
With `O=C(O)C(S)=Cc1c[nH]c2ccc(F)cc12`, the fractional viability (2uM) was found to be 0.79 and the fractional viability (10uM) was 0.825.
The corresponding values for `COc1cc(-c2cc(-c3ccc(N4CCNCC4)cc3)cnc2C)cc(OC)c1OC` are 0.878 and 0.835.
